{"source": "PubChem BioAssay (NCATS)", "note": "Records with an inconclusive call do not appear. A number with no mark means an inactive call. Calls of active or inactive are those of the source. The call rests on the fitted dose curve; in most records, active means well fitted inhibition curve with a large enough effect; inconclusive means small, poorly fitted or top-dose-only effect; inactive means flat fitted curve, though single readings scatter. Where a SMILES comes first, the peptide text is derived from it. [ ]: non-standard residue; d: D form. PhLac = O=C(O)[CH](O)Cc1ccccc1; NMeV = CN[CH](C(=O)O)C(C)C", "data": [{"biological_target": "Calcium and integrin-binding protein 1 (Homo sapiens) (UniProt Q99828)", "sequence (Q99828 whole entry, looked up)": "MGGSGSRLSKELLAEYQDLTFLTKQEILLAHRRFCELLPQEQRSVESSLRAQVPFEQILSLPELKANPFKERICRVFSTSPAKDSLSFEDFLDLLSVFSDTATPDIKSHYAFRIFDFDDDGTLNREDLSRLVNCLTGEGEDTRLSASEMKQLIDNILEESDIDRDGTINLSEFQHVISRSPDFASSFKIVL", "test": "Primary qHTS for Identification of Calcium Integrin Binding Protein 1 (CIB1) Competitor (AID 1508620);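 further: GST tagged CIB1 binding a fluorescein labelled alphaIIb integrin peptide tracer; top concentration of the series differs between compounds; on the % scale 0 is the no-effect control and ±100 the full control effect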", "conditions": "CIB1-GST / FITC-alphaIIb peptide fluorescence polarization; series mostly up to 57.7 µM; activity change, negative = inhibition: at the top concentration", "summary_of_the_method": "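Fluorescence polarization competition: CIB1-GST (1 uM final) preincubated with compound 15 min at room temperature, then FITC-labeled alphaIIb peptide (100 nM final) added for another 15 min. Polarization read at Ex 480/Em 540.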", "values": [{"smiles": "CC1C(=O)CC2C3C(O)CC(C(=O)O)C12CC3(C)C", "note": "(centres undefined)", "activity change, negative = inhibition": "0.24% [at 114 µM]"}, {"smiles": "C[C@]12CCC[C@](C)(C(=O)O)C1CCC13C=C(CO)C(CCC12)C3", "note": "(some centres undefined)", "activity change, negative = inhibition": "3.6%"}, {"smiles": "Cc1c(CN(C)C(=O)/C=C/c2cnc3c(c2)CCC(=O)N3)oc2ccccc12", "activity change, negative = inhibition": "2.58% [at 114 µM]"}, {"smiles": "C[C@@H]1CC[C@]2(C(=O)O[C@@H]3O[C@H](CO)[C@@H](O)[C@H](O)[C@H]3O)CC[C@]3(C)C(=CCC4[C@@]5(C)C[C@@H](O)[C@H](O)C(C)(C)C5CC[C@]43C)C2[C@]1(C)O", "note": "(some centres undefined)", "activity change, negative = inhibition": "0.644% [at 30.2 µM]"}, {"smiles": "CCNC(=O)[C@@H]1CCCN1C(=O)[C@H](CCCN=C(N)N)NC(=O)[C@H](CC(C)C)NC(=O)[C@@H](C)NC(=O)[C@H](Cc1ccc(O)cc1)NC(=O)[C@H](CO)NC(=O)[C@H](Cc1c[nH]c2ccccc12)NC(=O)[C@H](Cc1cnc[nH]1)NC(=O)[C@@H]1CCC(=O)N1", "activity change, negative = inhibition": "-13%"}, {"smiles": "CC(=O)OC[C@@]12[C@H](O)C[C@]3(C)C(=CCC4[C@@]5(C)CC[C@H](O[C@@H]6O[C@H](C(=O)O)[C@@H](O[C@@H]7O[C@H](CO)[C@@H](O)[C@H](O)[C@H]7O)[C@H](O)[C@H]6O[C@@H]6O[C@H](CO)[C@@H](O)[C@H](O)[C@H]6O)[C@](C)(CO)C5CC[C@]43C)[C@@H]1CC(C)(C)[C@@H](OC(C)=O)[C@@H]2O", "note": "(some centres undefined)", "activity change, negative = inhibition": "2.83% [at 30.2 µM]"}, {"smiles": "CC1(C(=O)O)CCCC2(C)C1CCC13CC(CCC21)C1(CO)OC31", "note": "(centres undefined)", "activity change, negative = inhibition": "5.47%"}, {"smiles": "C#Cc1cnc2[nH]c(=O)n(C(CC)CC)c2n1", "activity change, negative = inhibition": "1.47% [at 114 µM]"}, {"smiles": "OC[C@H]1O[C@@H](Oc2cc(O)cc(/C=C/c3ccc(O)cc3)c2)[C@H](O)[C@@H](O)[C@@H]1O", "activity change, negative = inhibition": "2.33% [at 114 µM]"}, {"smiles": "C[C@@H]1C(=O)O[C@H]2CC34[C@H]5C[C@@H](C(C)(C)C)C36[C@@H](OC(=O)[C@@H]6O)OC4(C(=O)O5)[C@]21O", "note": "(some centres undefined)", "activity change, negative = inhibition": "1.41% [at 114 µM]"}, {"smiles": "C=CC(C)(C)C12CC3C(=O)NC(Cc4cnc[nH]4)C(=O)N3C1Nc1ccccc12", "note": "(centres undefined)", "activity change, negative = inhibition": "-3.75%"}, {"smiles": "CC(C)CNC(=O)/C=C/CCCCc1ccc2c(c1)OCO2", "activity change, negative = inhibition": "4.28%"}, {"smiles": "CCOC(=O)[C@H]1O[C@@H]1C(=O)N[C@@H](CC(C)C)C(=O)NCCC(C)C", "activity change, negative = inhibition": "-4.82% [at 114 µM]"}, {"smiles": "O=C(c1ccc(F)cc1)C1CCN(CCn2c(=O)nc3n(c2=O)CCCC3)CC1", "activity change, negative = inhibition": "1.48% [at 114 µM]"}, {"smiles": "Nc1nc(CC(=O)Nc2ccc(CCNCC(O)c3ccccc3)cc2)cs1", "note": "(centres undefined)", "activity change, negative = inhibition": "6.4% [at 114 µM]"}, {"smiles": "CCOC(=O)N1CCC(NCCNC(=O)c2ccccc2C)CC1", "activity change, negative = inhibition": "3.6% [at 114 µM]"}, {"smiles": "COCCN(C)Cc1ccc2nc3sc(C(=O)N(C)C4CCCCC4)cn3c2c1", "activity change, negative = inhibition": "1.34% [at 114 µM]"}, {"smiles": "O=c1c2cccnc2n(-c2cccc([N+](=O)[O-])c2)c(=O)n1Cc1ccncc1", "activity change, negative = inhibition": "3.01% [at 114 µM]"}, {"smiles": "COc1cc2c(cc1O)C1(Cc3ccc4c(c3C1=O)OCO4)N(C)CC2", "note": "(centres undefined)", "activity change, negative = inhibition": "-11.7%"}, {"smiles": "CC(C)C(C(=O)N1CCCC1C(=O)O)N(C)C(=O)C(O)Cc1ccccc1", "note": "(centres undefined) (H-[PhLac]-[NMeV]-Pro-OH; configuration not given here)", "activity change, negative = inhibition": "3.88%"}, {"smiles": "C[C@@H]1CC[C@]2(C)C(C[C@@H](O)[C@H](O)[C@]23CO3)[C@@]1(C)CCc1ccoc1", "note": "(some centres undefined)", "activity change, negative = inhibition": "3.4%"}, {"smiles": "CC(=O)O[C@H](C[C@@H](C)[C@H]1C(=O)[C@H](O)[C@@]2(C)[C@@H]3CCC4C(C)(C)[C@@H](O[C@@H]5OC[C@H](O)[C@H](O)[C@H]5O)CC[C@@]45C[C@@]35CC[C@]12C)[C@@H]1OC1(C)C", "note": "(some centres undefined)", "activity change, negative = inhibition": "2.19% [at 30.2 µM]"}, {"smiles": "O=C(NCc1ccc(OC(F)(F)F)cc1)C1c2ccccc2C(=O)N1C1CCOCC1", "note": "(centres undefined)", "activity change, negative = inhibition": "1.45% [at 114 µM]"}, {"smiles": "CC(C)(O)C1CCC2(C)C3C(O)C4C(C13)C42CO", "note": "(centres undefined)", "activity change, negative = inhibition": "-0.326% [at 114 µM]"}, {"smiles": "COC(=O)C1=CO[C@@H](O[C@@H]2O[C@H](CO[C@@H]3O[C@H](COC(=O)/C=C/c4ccc(O)cc4)[C@@H](O)[C@H](O)[C@H]3O)[C@@H](O)[C@H](O)[C@H]2O)[C@@H]2C(CO)=CC[C@H]12", "activity change, negative = inhibition": "1.47% [at 30.2 µM]"}, {"smiles": "Clc1ccc2c(c1)C1=NCCN1c1c(-c3noc(C4CC4)n3)ncn1-2", "activity change, negative = inhibition": "-7.06% [at 114 µM]"}, {"smiles": "C/C=C/C1=CC2=CC(=O)C(C)(O)C(OC(=O)c3c(C)cc(O)cc3O)C2CO1", "note": "(centres undefined)", "activity change, negative = inhibition": "-12.3%"}, {"smiles": "C[C@@H]1O[C@@H](O[C@H]2[C@H](OC(=O)[C@]34CCC(C)(C)C[C@H]3C3=CCC5[C@@]6(C)C[C@H](O)[C@H](O[C@@H]7O[C@H](CO)[C@@H](O[C@@H]8O[C@H](CO)[C@@H](O)[C@H](O)[C@H]8O)[C@H](O)[C@H]7O)[C@@](C)(CO)C6[C@H](O)C[C@@]5(C)[C@]3(C)C[C@H]4O)OC[C@H](O)[C@@H]2O)[C@H](O)[C@H](O)[C@H]1O[C@@H]1OC[C@@H](O)[C@H](O[C@@H]2OC[C@](O)(CO)[C@H]2O)[C@H]1O", "note": "(some centres undefined)", "activity change, negative = inhibition": "4.23% [at 12.4 µM]"}, {"smiles": "CC(C)Nc1cc(-c2c[nH]c(C(=O)N[C@H](CO)c3cccc(Cl)c3)c2)c(Cl)cn1", "Potency": "inactive"}, {"smiles": "COc1cc(C2c3cc(O)c(OC)cc3CC(CO)C2CO)ccc1O", "note": "(centres undefined)", "activity change, negative = inhibition": "1.98%"}, {"smiles": "OCCc1ccc(O[C@@H]2O[C@H](CO)[C@@H](O)[C@H](O)[C@H]2O)c(O)c1", "activity change, negative = inhibition": "1.65%"}, {"smiles": "CC1=C2C3OC(=O)C(C)C3(O)CCC2(C)CCC1=O", "note": "(centres undefined)", "activity change, negative = inhibition": "-2.64% [at 114 µM]"}, {"smiles": "OCC1OC(Oc2cc(O)c3c(c2)OC(c2ccc(O)cc2)C(O)C3)C(O)C1O", "note": "(centres undefined)", "activity change, negative = inhibition": "1.64%"}, {"smiles": "CC(C)=CCC/C(C)=C/CC/C(C)=C/CC[C@]1(C)CCc2cc(O)cc(C)c2O1", "activity change, negative = inhibition": "3.21%"}, {"smiles": "CC/C=C\\C[C@H]1C(=O)C=C[C@@H]1CCCCCCCC(=O)O", "activity change, negative = inhibition": "-16.9% [at 114 µM]"}, {"smiles": "N#Cc1ccnc(N2C(=O)CC[C@H]2C(=O)N(c2cncc(F)c2)[C@H](C(=O)NC2CC(F)(F)C2)c2ccccc2Cl)c1", "Potency": "inactive"}, {"smiles": "CCOc1cc2ncc(C#N)c(Nc3ccc(OCc4ccccn4)c(Cl)c3)c2cc1NC(=O)/C=C/CN(C)C", "activity change, negative = inhibition": "2.85%"}, {"smiles": "CCC(C)(O)C(O)C(=O)OCc1ccc(O[C@@H]2O[C@H](CO)[C@@H](O)[C@H](O)[C@H]2O)cc1", "note": "(some centres undefined)", "activity change, negative = inhibition": "3.7%"}, {"smiles": "Cc1ncc([N+](=O)[O-])n1CC(O)CN1CCOCC1", "note": "(centres undefined)", "activity change, negative = inhibition": "-4.43% [at 114 µM]"}]}]}
